This note sets out measurements from PubChem BioAssay AID463173 (ICCB-Longwood Screening Facility, Harvard Medical School, 2010).

Structures are written as SMILES. Hit rate of the full screen: of about 52,000 compounds, about 4,300 (8.3%) were called active. The full list was thinned out, with actives kept by preference. A number with no mark means an inactive call. Rule as the data show it: active = survival mostly below about 52% (no sharp cut-off); inactive = mostly above about 56%.

The test system of the test is DeltatarO mutant. In words: growth inhibition of S. aureus wild type versus tarO mutant, primary screen, teichoic acid synthesis inhibitors, RN4220, OD600 (AID 463173). The following applies: OD600, 18 h, active compounds read low, screened at 18.75 µg/mL (by protocol).
In the case of `Cc1sc2ncn(CC(=O)N3CCN(c4cccc(Cl)c4)CC3)c(=O)c2c1S(=O)(=O)N1CCC(C)CC1`, the survival is 149%. As for `CCOC(=O)c1c(C)[nH]c(CCC(=O)NCc2ccc(N(C)C)cc2)c1C`, the survival was 83%. To `Cc1cccc(CNC(=O)c2ccc3c(c2)N(C)C(=O)C2CCCCN32)c1` (stereo unspecified) belongs 0% (active); to `Cc1cc(SCC(=O)NCc2ccccc2Cl)nc(=O)[nH]1`, 96%.

`CCc1ccc(NC(=O)CSc2nc(C)cc(COC)c2C#N)cc1`: the survival is 84%. On to `COc1ccc(CNC(=O)c2cccn2-c2nnc(N3CCCC3)s2)c(OC)c1`, for which the survival is 91%. For the compound `Cc1ccc(C)c(-n2nnc(C(=O)Nc3ccc(Br)cc3)c2C)c1`, the survival was 18% (active).

As to `Cc1ccccc1OCCCCn1c(-c2ccc(Cl)cc2)nc2ccccc2c1=O`, the survival was 71%. For the compound `CC(=O)c1cc2c(cc1N/C(=N/S(=O)(=O)c1ccc(Br)cc1)c1ccccc1)OCO2`, the survival is 69%. Consider `O=C(COc1ccccc1[N+](=O)[O-])N1CCC(c2nc3ccccc3o2)CC1`, for which the survival is 79%.

Take `CCc1nn2c(=O)cc(COC(=O)c3ccccc3NC(=O)c3ccc(C(C)(C)C)cc3)nc2s1`: the survival was 91%. On to `Cc1cccc(C(=O)Nc2ccc(OCc3cc(=O)n4ccc(C)cc4n3)cc2)c1`, for which the survival is 81%. For `COCCn1c(=N)c(C(=O)NCc2ccco2)cc2c(=O)n3cc(C)ccc3nc21`, the survival was 69%. As to `O=C(Nc1cccc(F)c1)c1oc2ccccc2c1NC(=O)C12CC3CC(CC(C3)C1)C2`, the survival was 72%. With `O=c1c(NCc2ccccc2Cl)nccn1-c1ccccc1`, the survival is 17% (active). Then `Cn1c(=O)c2c(n3ncnc13)NC(=O)CC2c1cccc(F)c1` (stereo unspecified), with 66%; and `CC(=O)Nc1ccccc1-c1nc2ccccc2n(CC(=O)Nc2ccc(C)c(Cl)c2)c1=O`, with 101%; and `O=C(C1CC2c3ccccc3C1c1ccccc12)N1CCOCC1` (stereo unspecified), with 86%. As for `Cn1c(NCc2cccc(Cl)c2)nc2ccccc21`, the survival is 104%. Then `CCc1nn(Cc2ccc(Cl)cc2)c(=O)c2cc3cc(C)ccc3n12`, with 94%; and `Cc1nc(CC(=O)Nc2cc(Cl)ccc2C)cs1`, with 45% (active). For the compound `O=C(NC1CCCC1)c1ccc(CSc2nc3cccnc3n2Cc2ccccc2F)cc1`, the survival was 37% (active). On to `COc1cc(C(=O)N2CCN(c3ccc(Nc4ccccc4)nn3)CC2)cc(OC)c1OC`, for which the survival is 80%. As for `COc1ccc(N(CC(=O)Nc2ccc(Cl)cc2C)S(=O)(=O)c2ccccc2)c(OC)c1`, the survival was 113%. As for `Cc1cccc(NC(=O)CCN2CCC(C)CC2)c1`, the survival was 91%. `O=C(COCc1cc(-c2cccs2)on1)Nc1cccc(Cl)c1Cl`: the survival was 75%. As to `COc1ccc(C(=O)Nc2ccc3nc(N4CCC(C)CC4)cc(C)c3c2)cc1`, the survival was 56%. Regarding `COc1ccc(-n2c(/C=C/c3cc(OC)c(OC)cc3OC)nc3cc4ccccc4cc3c2=O)cc1Cl`, the survival is 115%. Regarding `O=C(Nc1ccccc1)c1ccc2c(O)c(S(=O)(=O)c3ccc(Cl)cc3)c(=O)[nH]c2c1`, the survival is 74%. As to `Cc1nn2c(-c3ccco3)ccnc2c1-c1ccc(F)cc1`, the survival was 90%. For `Cc1ccc(-n2c(=O)c3ccc(C(=O)NCc4ccco4)cc3n(Cc3ccccc3Cl)c2=O)cc1`, the survival was 99%. With `O=C(CSc1nc2ccccc2n1CC(=O)Nc1ccc(F)cc1F)Nc1ccc(F)cc1`, the survival was 89%. As for `COc1ccc(-c2cc(C(=O)NCc3ccccc3)c3c(-c4ccccc4)[nH]nc3n2)cc1`, the survival was 93%.

For `COc1ccc(CN(C(=O)c2ccc(OCC(C)C)cc2)C2CCS(=O)(=O)C2)cc1` (stereo unspecified), the survival is 93%. `CCCCOC(=O)c1ccc(NC(=O)c2ccc3c(c2)CCN3S(C)(=O)=O)cc1`: the survival is 96%. Take `Cc1sc(-n2cccc2)c(C(C)NC(=O)Nc2cccc(C(F)(F)F)c2)c1C` (stereo unspecified): the survival was 23% (active). To `Cc1nc(CC(=O)Nc2cccc(C)c2C)cs1` belongs 39% (active); to `CC(=O)Nc1ccc(NC(=O)CSc2nc3ccccc3nc2N2CCCCC2)cc1`, 57%. Take `COc1ccc(CCC(=O)NC2CC(=O)N(c3cccc(F)c3)C2)cc1` (stereo unspecified): the survival is 113%.

As to `Cc1ccccc1OCC(=O)Nc1nnc(S(=O)(=O)N(C)c2ccccc2)s1`, the survival was 67%. Take `Cc1cc(NS(=O)(=O)c2ccc(NC(=O)COc3ccc(Cl)cc3)cc2)nc(C)n1`: the survival was 54%.

Regarding `COc1cccc(C(=O)NC2=NC(c3ccccc3F)CC(=O)N2)c1` (stereo unspecified), the survival is 75%.

`COc1ccc(C(=O)NCCn2cc(SCC(=O)Nc3ccc4c(c3)OCCO4)c3ccccc32)cc1`: the survival is 153%. In the case of `COc1cc(C2CC(=O)N(Cc3ccc(F)cc3)c3ccccc3S2)cc(OC)c1OC` (stereo unspecified), the survival was 75%. In the case of `COc1ccc(C)cc1NC(=O)CCc1c(C)nn(-c2ccc(N3CCCCC3)nn2)c1C`, the survival was 78%. Consider `Cc1ccc(C)c(CN2C(=O)c3ccccc3S(=O)c3ccc(C(=O)NCCC4=CCCCC4)cc32)c1` (stereo unspecified), for which the survival was 52%. Regarding `Cc1cccc(-c2noc(CN(C(C)C)S(=O)(=O)c3ccc(Br)cc3)n2)c1`, the survival was 45% (active).

`COc1cc(OC)cc(C(=O)Nc2ccccc2-c2nc3ccccc3s2)c1`: the survival was 17% (active). With `CCOC(=O)c1c(NC(=O)CSc2nc(-c3ccc(OC)cc3)cc(C(F)(F)F)n2)sc(C)c1C`, the survival is 68%. For the compound `Cn1cc(-c2cc3n(n2)CCC(=O)N3CCCC(=O)Nc2ccccc2F)c2ccccc21`, the survival is 134%. For `CCN(C(=O)c1cc2c(=O)oc3ccccc3c2s1)c1ccc(C)c(C)c1`, the survival is 15% (active). Consider `Cc1nn(S(=O)(=O)c2ccc(C(C)C)cc2)c(C)c1S(=O)(=O)N1CCCCC1`, for which the survival is 79%. In the case of `COc1ccc(-c2nc3cccc(C)n3c2NC(C)(C)C)cc1O`, the survival is 109%. `COC(=O)c1ccc(NC(=O)CN(Cc2ccccc2)S(=O)(=O)c2ccc(C)cc2)cc1`: the survival is 42% (active). On to `CCOc1ccc(CNS(=O)(=O)c2ccc3c(c2)CCCN3C(C)=O)cc1`, for which the survival was 93%. In the case of `Cc1cccc(N2C(=O)C3C(C(=O)NC4CC4)C4C=CC3(O4)C2C(=O)NC2CCCC2)c1` (stereo unspecified), the survival is 75%. Turning to `CC(=O)Nc1ccc(Nc2c(CCC(C)C)c(C)c(C#N)c3nc4ccccc4n23)cc1`, the survival was 136%.

Regarding `Cc1ccccc1NC(=O)c1c(C)oc2ccc(O)c(CN3CCCC3)c12`, the survival is 80%. For `CCCn1c(NCc2ccc(N(CC)CC)cc2)nc2ccccc21`, the survival is 29% (active). Consider `COc1cccc(N2CCN(c3ncnc4c3nc3n4CCCCC3)CC2)c1`, for which the survival was 20% (active).

For the compound `CCCCN(CCCNC(=O)CN1N=C(c2ccccc2)CCC1=O)c1ccccc1`, the survival was 88%. Then `COc1ccc(OC)c(NC(=O)c2nc(SCc3ccccc3F)ncc2Cl)c1`, with 70%; and `Cc1ccccc1N1CCN(S(=O)(=O)c2nnc(NC(=O)c3ccccc3)s2)CC1`, with 26% (active).

In the case of `COc1cccc(Cn2c(SCC(=O)N3CCN(c4ccc(F)cc4)CC3)nc3ccccc32)c1`, the survival was 66%. On to `Cc1cccc(CCNC(=O)c2cc3c(s2)-c2c(C)cccc2OC3)c1`, for which the survival is 83%. In the case of `COc1ccc(OC)c(CNS(=O)(=O)c2ccc(-c3cc(C(F)(F)F)on3)s2)c1`, the survival was -4% (active). `CSc1ccc(C2c3c(oc4cc(C)cc(C)c4c3=O)C(=O)N2Cc2ccco2)cc1` (stereo unspecified): the survival is 57%. Consider `CC(C)c1ccc(NC2=NCC(=O)N2Cc2ccccc2)cc1`, for which the survival is 87%. For the compound `Cc1cc(C)c2nc(N(Cc3cccnc3)C(=O)CCOc3ccccc3)sc2c1`, the survival was 84%.

For `Cc1ccc(-n2c(=O)cc(N3CCN(c4ccccc4Cl)CC3)[nH]c2=O)cc1`, the survival was 25% (active). On to `O=C(Nc1ccccc1F)c1ccc2c(Cl)c3c(nc2c1)CCC3`, for which the survival is 21% (active). As for `O=C(CN1C(=O)COc2ccc(S(=O)(=O)N3CCCC3)cc21)N1CCN(c2ccc(F)cc2)CC1`, the survival was 80%. For the compound `CC(C)c1ccccc1Oc1c(C(F)(F)F)oc2c(CN3CCN(C)CC3)c(O)ccc2c1=O`, the survival was 49%. In the case of `O=C(NCc1ccncc1)C1CCN(C(=O)c2cccc(Cl)c2)CC1`, the survival was 74%. For `O=C(Cc1cccs1)NC1CC(=O)N(c2ccc(F)cc2)C1` (stereo unspecified), the survival is 99%. Then `CCOc1ccccc1NC(=O)C1CCN(S(=O)(=O)c2ccc3[nH]c(=O)ccc3c2)CC1`, with 63%; and `O=C(NCc1noc2ccccc12)N1CCN(c2ccccc2)CC1`, with 44%; and `CCOC(=O)C1CCCN(C(=O)Cn2ncc3c([nH]c4ccc(C)cc43)c2=O)C1` (stereo unspecified), with 81%. Then `Cc1nc(SCC(=O)OC(C)(C)C)c2c3c(sc2n1)CCCC3`, with 7% (active); and `O=C(CSc1ncc(CO)n1Cc1ccc(F)cc1)NCc1ccco1`, with 126%; and `OCCn1nnnc1-c1ccccc1`, with 85%. `Cc1nc(C)c(-c2ccc(SCC(=O)Nc3ccc(Br)cc3)nn2)s1`: the survival is 101%. As to `CC1CCc2c(sc(NC(=O)C3c4ccccc4Oc4ccccc43)c2C(=O)OC(C)C)C1` (stereo unspecified), the survival is 47% (active).

In the case of `COc1ccc(CCNC(=O)CCn2c(=O)c3ccccc3n(Cc3c(C)cc(C)cc3C)c2=O)cc1OC`, the survival was 89%. With `O=C(Nc1nc2n(n1)C(c1ccc(F)cc1)C=C(c1ccc(Cl)cc1)N2)c1ccc([N+](=O)[O-])cc1` (stereo unspecified), the survival is 64%. As to `CCc1ccc(OCCCn2c(-c3ccc(Cl)cc3)nc3ccccc3c2=O)cc1`, the survival was 44% (active). Consider `CCCN(CCC)S(=O)(=O)c1ccc(C(=O)N2CCn3c4c(c5cc(C)ccc53)CCCC42)cc1` (stereo unspecified), for which the survival was 58%. For the compound `CCN1CCOC(=O)C1CC(=O)Nc1cc(C)cc(C)c1` (stereo unspecified), the survival was 142%.

Consider `Cc1ccc(OCC(=O)N(Cc2ccc(Cl)cc2)Cc2ccco2)cc1C`, for which the survival is 58%. Then `O=C(CN1C(=O)C2(SCC(=O)N2c2ccc(F)c(F)c2)c2ccccc21)Nc1ccccc1F` (stereo unspecified), with 94%; and `CC(=O)N1CCc2cc(S(=O)(=O)NC(Cc3ccccc3)C(=O)NCc3ccccc3)ccc21` (stereo unspecified), with 79%; and `CCc1ccc(NC(=O)CSc2ccc(-c3sc(-c4ccccc4)nc3C)nn2)cc1`, with 38%. On to `Cc1ccc2[nH]c(C)c(CCNC(=O)c3cc4cc(Br)ccc4oc3=O)c2c1`, for which the survival is 37% (active). Then `N#CC1=C(N)SC(N)=C(C#N)C1c1ccc(O)cc1`, with 82%; and `COc1ccc(OC)c(NC(=O)c2c(NCc3cccs3)sc3c2CCCCC3)c1`, with 67%; and `CCc1ccc(Nc2ncnc3c2cnn3-c2cc(Cl)ccc2C)cc1`, with 77%.

`CC12CN3CC(C)(CN(C1)C3(C)CSc1c[nH]c3ccccc13)C2=O` (stereo unspecified): the survival is 76%. As for `COc1ccc(CNC(=O)C(CC(C)C)N2Cc3ccccc3C2=O)cc1` (stereo unspecified), the survival was 126%. Then `CCOc1ccc(CCNc2ncnc3onc(-c4ccc(Cl)cc4)c23)cc1`, with 76%; and `Cc1ccc(-c2nc(NC(=O)CSc3nc(C)nc4sc5c(c34)CCCC5)ns2)cc1`, with 53%; and `Cc1ccc2nc(Cl)c3cc(C(=O)NC4CCCCC4)sc3c2c1`, with 52%.
